Reference: PubChem BioAssay (NCATS)
Records with an inconclusive call do not appear. The source made the active and inactive calls. Unless noted, calls follow the shape of the dose curve; as a rule, active = well fitted curve in the direction sought with a large enough effect; inconclusive = small, poorly fitted or top-dose-only effect, or another doubt; inactive = no such curve, though single readings can be large; an effect the other way counts as inactive or inconclusive.

Columns and labels:
[1] = AP1 Signaling Pathway (AID 357; active = well fitted curve in either direction with a large enough effect, not every such curve was filed as active;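 also: ME-180 reporter cells stimulated with EGF at its EC50 level; % is scaled to controls: 0 for no effect and ±100 for the full control effect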)
In short: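 Beta-lactamase reporter under AP-1 response element, ME-180 background. Stimulus: EC50 EGF. Compound exposure 5 h, 37 °C. Detection: CCF4, 2.5 h RT, 460/530 nm. Values: AC50 from titration.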

[2] = target: Cytochrome P450 1A2 (Homo sapiens) (UniProt P05177); assay: p450-cyp1a2 (AID 410; calls by dose curve;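 also: -100% = full effect of reference inhibitor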)
Cytochrome P450 1A2 (Homo sapiens), sequence (P05177 whole entry, looked up): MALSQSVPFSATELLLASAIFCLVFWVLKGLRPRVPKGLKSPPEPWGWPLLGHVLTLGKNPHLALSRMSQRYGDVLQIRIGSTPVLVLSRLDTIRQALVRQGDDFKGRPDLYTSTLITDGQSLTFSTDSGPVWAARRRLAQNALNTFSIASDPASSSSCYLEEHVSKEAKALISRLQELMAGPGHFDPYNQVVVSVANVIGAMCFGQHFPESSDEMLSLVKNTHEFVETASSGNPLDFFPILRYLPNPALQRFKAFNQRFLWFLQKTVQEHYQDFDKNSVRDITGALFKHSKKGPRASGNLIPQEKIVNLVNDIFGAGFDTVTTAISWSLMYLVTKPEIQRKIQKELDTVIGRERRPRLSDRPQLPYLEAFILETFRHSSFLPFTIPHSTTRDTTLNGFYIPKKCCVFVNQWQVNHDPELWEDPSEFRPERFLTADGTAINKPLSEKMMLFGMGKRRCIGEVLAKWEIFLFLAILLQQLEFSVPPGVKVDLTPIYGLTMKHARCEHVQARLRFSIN
In short: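 Luminescent demethylation readout: Luciferin-ME (100uM, equal to Km) turned over by 20nM CYP1A2 for 60 min at room temperature after NADPH regeneration addition, following 10 min compound preincubation. Normalization used 57 uM furafylline as full inhibition.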

[3] = NFAT Signaling Pathway (AID 444; active = well fitted curve in either direction with a large enough effect, not every such curve was filed as active;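 also: carbachol stimulus at about its EC50 of 1 µM final; % is scaled to controls: 0 for no effect and ±100 for the full control effect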); details: Jurkat NFAT-bla M1, carbachol, beta-lactamase ratio, 5 h; at 17.2 µM (top of the series) unless noted
In short: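 Jurkat cells carrying an NFAT-driven β-lactamase reporter and co-transfected muscarinic M1 receptor were treated with compound plus carbachol (1 uM final, an EC50 level) for 5 h at 37 °C. CCF4 loading followed for 1 h at RT; 460/530 nm ratio gave %activity.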

[4] = Stat Signaling Pathway (AID 446; active = well fitted curve in either direction with a large enough effect, not every such curve was filed as active;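 also: ME-180 cervical cancer cells given 40 pM IL-6 alongside compound; SIE-controlled beta-lactamase reporter measured as 460/530 nm FRET emission ratio; % is scaled to controls: 0 for no effect and ±100 for the full control effect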)
In short: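 Overnight-plated ME-180 cells bearing a STAT Inducible Element beta-lactamase reporter; 5 h co-exposure to compound and 40 pM IL-6; values normalized to 300 pM IL-6 and 125 nM JAK inhibitor controls.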

[5] = target: Glucocorticoid receptor (Homo sapiens) (UniProt P04150); assay: GR-GFP Redistribution (AID 450;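 active = compounds whose dose series gives a full or clear partial fitted curve of increased nuclear translocation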; also: potency is read from the fitted curve at half-maximal effect); details: U2OS GR-GFP nuclear translocation, laser cytometry, 2 h
Glucocorticoid receptor (Homo sapiens), sequence (P04150 whole entry, looked up, the tested form may be a part): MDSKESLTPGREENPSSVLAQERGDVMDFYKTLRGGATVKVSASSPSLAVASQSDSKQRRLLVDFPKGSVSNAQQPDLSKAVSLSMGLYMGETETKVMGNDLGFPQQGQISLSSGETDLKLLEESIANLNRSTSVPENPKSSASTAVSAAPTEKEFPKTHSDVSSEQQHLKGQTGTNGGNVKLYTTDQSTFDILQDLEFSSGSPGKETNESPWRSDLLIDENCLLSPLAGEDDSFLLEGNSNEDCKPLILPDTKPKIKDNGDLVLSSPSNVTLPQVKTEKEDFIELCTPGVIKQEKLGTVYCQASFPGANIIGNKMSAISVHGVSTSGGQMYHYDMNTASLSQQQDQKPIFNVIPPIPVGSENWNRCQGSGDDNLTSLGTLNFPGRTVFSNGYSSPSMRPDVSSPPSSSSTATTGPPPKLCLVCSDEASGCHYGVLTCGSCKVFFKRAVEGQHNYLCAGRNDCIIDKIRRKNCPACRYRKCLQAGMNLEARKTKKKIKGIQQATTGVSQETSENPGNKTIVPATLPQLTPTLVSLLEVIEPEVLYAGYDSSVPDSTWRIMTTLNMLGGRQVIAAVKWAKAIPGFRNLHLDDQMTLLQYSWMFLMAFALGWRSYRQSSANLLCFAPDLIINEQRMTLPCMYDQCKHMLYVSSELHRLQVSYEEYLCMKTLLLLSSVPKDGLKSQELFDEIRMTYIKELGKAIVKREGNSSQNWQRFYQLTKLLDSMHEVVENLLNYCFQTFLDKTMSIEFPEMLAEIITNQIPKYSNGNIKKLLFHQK

[6] = target: Glucocorticoid receptor (Homo sapiens) (UniProt P04150); assay: GR-EFC Redistribution (AID 451; calls by dose curve; also: potency is read from the fitted curve at half-maximal effect); details: CHO-K1 GR-EFC translocation, beta-gal luminescence, 2 h
In short: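 CHO-K1 cells stably expressing nuclear-localized β-gal enzyme acceptor and GR fused C-terminally to the enzyme donor fragment; ligand-driven nuclear translocation restores β-gal by complementation. Compounds titrated up to 46 uM final, 2 h at 37 °C; luminescence read.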

[7] = target: Mitogen-activated protein kinase 10 (Mus musculus) (UniProt Q61831); assay: JNK3 AlphaScreen Assay (AID 530; active = well fitted curve in either direction with a large enough effect, not every such curve was filed as active;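 also: kinase came from lysate of stimulated human HepG2 cells; signal reports phosphorylation of biotinylated GST-cJun 1-79 at Ser73 with 10 µM ATP; % is scaled to controls: 0 for no effect and ±100 for the full control effect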)
In short: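 Phosphorylation of biotinylated GST-cJun(1-79) at Ser73 is measured by AlphaScreen proximity luminescence. Enzyme is JNK3 in HepG2 lysates activated with interleukin-1beta and tumor necrosis factor alpha; ATP is 10 uM final.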

[8] = target: 3',5'-cyclic-AMP phosphodiesterase 4B (Homo sapiens) (UniProt Q07343); assay: qHTS Assay for Inhibitors of PDE-IV (AID 607; active = well fitted activation curve with a large enough effect in the main read-out, with a control signal flat, not every such curve was filed as active; also: % of control where 0% means no effect)
3',5'-cyclic-AMP phosphodiesterase 4B (Homo sapiens), sequence (Q07343 whole entry, looked up): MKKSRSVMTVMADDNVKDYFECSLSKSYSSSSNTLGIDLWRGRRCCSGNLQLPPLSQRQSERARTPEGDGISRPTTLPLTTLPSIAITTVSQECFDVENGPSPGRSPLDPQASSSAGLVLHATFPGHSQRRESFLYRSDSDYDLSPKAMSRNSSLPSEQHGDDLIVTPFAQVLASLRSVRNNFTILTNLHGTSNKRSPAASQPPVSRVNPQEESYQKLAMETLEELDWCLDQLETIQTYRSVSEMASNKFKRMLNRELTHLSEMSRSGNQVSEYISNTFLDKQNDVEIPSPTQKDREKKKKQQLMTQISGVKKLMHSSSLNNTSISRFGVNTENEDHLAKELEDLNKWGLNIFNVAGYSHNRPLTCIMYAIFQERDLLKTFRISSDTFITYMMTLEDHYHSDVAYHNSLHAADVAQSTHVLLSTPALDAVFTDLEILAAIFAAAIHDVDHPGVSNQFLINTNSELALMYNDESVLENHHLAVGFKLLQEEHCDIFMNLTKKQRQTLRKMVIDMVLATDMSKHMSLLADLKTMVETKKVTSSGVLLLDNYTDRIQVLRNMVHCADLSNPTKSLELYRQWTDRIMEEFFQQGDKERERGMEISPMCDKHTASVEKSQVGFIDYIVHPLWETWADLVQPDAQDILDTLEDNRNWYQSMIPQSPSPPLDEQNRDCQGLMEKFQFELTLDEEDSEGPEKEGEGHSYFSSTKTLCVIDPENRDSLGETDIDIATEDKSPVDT
In short: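 Live HEK293 cells with a modified cyclic nucleotide-gated (CNG) channel report intracellular cAMP via membrane-potential dye fluorescence (ex 535/em 590 nm). Endogenous PDE-IV was targeted. Compounds were tested at up to 22.9 uM final; RO 20-1724 100 uM served as control.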

[9] = qHTS Assay for Lipid Storage Modulators (AID 1519; calls by dose curve); details: Drosophila S3 cells, BODIPY lipid droplet/cell ratio, laser cytometry, cells loaded with oleic acid
In short: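 Cells seeded at 5,000 per well were treated with compounds over a concentration series and loaded with oleic acid (400 uM, as added). Lipid droplet fluorescence (488 nm excitation, 500-530 nm channel) was read by laser-scanning cytometry and normalized to 20 uM Triacsin C.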

[10] = target: Ubiquitin carboxyl-terminal hydrolase 1 (Homo sapiens) (UniProt O94782); assay: Inhibitors of USP1/UAF1: Pilot qHTS (AID 504865);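 also: rhodamine fluorescence freed from ubiquitin-rhodamine substrate followed over time; top concentration of the series differs between compounds; % is scaled to controls: 0 for no effect and ±100 for the full control effect; nearly all actives have a fitted effect of over 35% in size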
Ubiquitin carboxyl-terminal hydrolase 1 (Homo sapiens), sequence (O94782 whole entry, looked up): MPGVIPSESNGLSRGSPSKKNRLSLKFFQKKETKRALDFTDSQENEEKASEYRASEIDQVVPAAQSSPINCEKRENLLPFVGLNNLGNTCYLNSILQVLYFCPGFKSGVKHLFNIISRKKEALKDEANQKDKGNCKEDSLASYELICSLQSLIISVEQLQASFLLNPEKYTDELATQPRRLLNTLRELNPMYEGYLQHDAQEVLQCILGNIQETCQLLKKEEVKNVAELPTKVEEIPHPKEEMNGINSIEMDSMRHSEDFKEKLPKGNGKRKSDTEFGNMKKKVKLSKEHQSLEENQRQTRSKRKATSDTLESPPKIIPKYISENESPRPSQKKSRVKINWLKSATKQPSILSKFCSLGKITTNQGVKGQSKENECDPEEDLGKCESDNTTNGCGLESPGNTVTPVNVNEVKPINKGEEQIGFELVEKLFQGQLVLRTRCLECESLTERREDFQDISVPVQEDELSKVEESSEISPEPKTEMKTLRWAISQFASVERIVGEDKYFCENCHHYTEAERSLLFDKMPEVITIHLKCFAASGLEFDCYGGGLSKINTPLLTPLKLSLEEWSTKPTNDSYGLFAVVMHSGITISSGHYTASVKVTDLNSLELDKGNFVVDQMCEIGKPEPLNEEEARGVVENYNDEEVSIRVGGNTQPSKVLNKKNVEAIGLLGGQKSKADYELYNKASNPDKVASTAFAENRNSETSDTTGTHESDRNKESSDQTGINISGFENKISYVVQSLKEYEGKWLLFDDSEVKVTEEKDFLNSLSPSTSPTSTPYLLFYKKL
In short: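 Enzyme-free wells gave the negative control, while test wells held 1nM USP1/UAF1 preincubated with compound for 15 min at room temperature. Ub-Rho at 150nM final started the reaction, and fluorescence at 480/540 nm was recorded kinetically.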

[11] = target: Luciferin 4-monooxygenase (Photinus pyralis) (UniProt P08659); assay: Biochemical firefly luciferase enzyme assay for NPC (AID 624030);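 also: purified P. pyralis luciferase at 10 nM with luciferin and ATP substrate; 0% = DMSO and -100% = full luciferase inhibition by PTC124 control; nearly all actives have a fitted effect of over 70% in size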
Luciferin 4-monooxygenase (Photinus pyralis), sequence (P08659 whole entry, looked up): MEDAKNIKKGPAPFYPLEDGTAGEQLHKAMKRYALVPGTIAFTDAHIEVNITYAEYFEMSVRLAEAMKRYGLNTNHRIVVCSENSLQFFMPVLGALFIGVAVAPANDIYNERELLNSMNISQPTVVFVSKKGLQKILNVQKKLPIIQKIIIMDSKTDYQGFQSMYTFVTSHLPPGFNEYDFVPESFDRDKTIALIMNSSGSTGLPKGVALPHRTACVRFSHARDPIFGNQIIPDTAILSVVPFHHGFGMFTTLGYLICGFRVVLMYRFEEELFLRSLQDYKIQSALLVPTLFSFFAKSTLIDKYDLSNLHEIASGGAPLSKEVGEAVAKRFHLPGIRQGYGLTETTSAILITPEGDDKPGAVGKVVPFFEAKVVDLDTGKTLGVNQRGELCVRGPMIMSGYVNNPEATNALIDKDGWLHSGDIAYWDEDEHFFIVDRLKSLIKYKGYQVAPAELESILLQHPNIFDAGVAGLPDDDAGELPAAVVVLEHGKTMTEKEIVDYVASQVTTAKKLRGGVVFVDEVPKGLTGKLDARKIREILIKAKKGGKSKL
In short: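 Counter-screen for direct inhibition of the luciferase enzyme by approved-drug library compounds, run at 10 nM enzyme in 50 mM Tris acetate (final). Luminescence was read within 5 min of enzyme-buffer addition and normalized to PTC124 versus DMSO (0%).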

[12] = S16 Schwann cell viability assay (CellTiter-Glo assay) (AID 624031);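 also: native untransfected S16 rat Schwann cells; cellular ATP luminescence as a viability measure; plate controls were DMSO-treated cells for no effect and cell-free wells for full effect; nearly all actives have a fitted effect of over 70% in size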
In short: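 Parental S16 cells, 24 h compound, 37 °C. ATP-luminescence viability; DMSO = 0% activity, empty wells as reference; curves classified by fit quality and efficacy.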

[13] = S16 Schwann cell PMP22 intronic element beta-lactamase assay (AID 624044; calls by dose curve;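 also: 0% = DMSO and -100% = potassium clavulanate positive control; nearly all actives have a fitted effect of over 15% in size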)
In short: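 Beta-lactamase reporter under a PMP22 intronic regulatory element in stable S16 rat Schwann cells; 24 h compound exposure. 460 nm blue signal normalized between DMSO (0%) and potassium clavulanate, with 535 nm FRET tracking viability; curves classed by r2 and response.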

[14] = qHTS profiling for inhibitors of Plasmodium falciparum proliferation (AID 504749);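 also: 0% = DMSO vehicle and full inhibition = artemisinin control; nearly all actives have a fitted effect of over 60% in size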; details: P. falciparum in erythrocytes, SYBR Green DNA, 72 h
In short: (§1)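 Quantitative HTS: compounds pinned into medium, infected erythrocytes added (0.3% parasitemia, 2.5% hematocrit), 72 h culture at 37 C under 5% CO2. Saponin/Triton lysis with SYBR Green I, overnight RT, then fluorescence read.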

C2A = assay: as above; details: P. falciparum in erythrocytes, SYBR Green DNA, 72 h; series mostly up to 12.8 µM
In short: as §1

CP217 = assay: as above; details: P. falciparum in erythrocytes, SYBR Green DNA, 72 h; series mostly up to 12.8 µM
In short: as §1

CP250 = assay: as above; details: P. falciparum in erythrocytes, SYBR Green DNA, 72 h; series mostly up to 12.8 µM
In short: as §1

FAB9 = assay: as above; details: P. falciparum in erythrocytes, SYBR Green DNA, 72 h; series mostly up to 12.8 µM
In short: as §1

JCK = assay: as above; details: P. falciparum in erythrocytes, SYBR Green DNA, 72 h; series mostly up to 12.8 µM
In short: as §1

SC27B = assay: as above; details: P. falciparum in erythrocytes, SYBR Green DNA, 72 h; series mostly up to 12.8 µM
In short: as §1

[15] = measured here: cell count channel max response
[16] = measured here: lipid channel max response
[17] = at 12.8 µM (top of the series), parasite line A
[18] = at 12.8 µM (top of the series), parasite line B

CC(=O)N[C@H]1[C@@H](O[C@@H](C)C(=O)O)[C@H](O)[C@H](CO)O[C@@H]1O
inactive: outcome [1] | Potency [2] | activity change, negative = inhibition [3] 4.75% | outcome [4] | Potency [5] > 20.6 µM | Potency [6] > 20.6 µM | Potency [7] | outcome [8] | activity change, negative = inhibition ([9]; at 25.7 µM (top of the series)) -1.67% | Potency [10]
7.96%: max response [9, 15]
4.82%: max response [9, 16]

CC(=O)[C@@]1(O)CC[C@H]2[C@H]3C[C@@H](C)C4=CC(=O)C=C[C@]4(C)[C@@]3(F)[C@@H](O)C[C@]21C
active: Potency [5] 0.00155 µM | Potency [6] 0.00821 µM
inactive: outcome [1] | Potency [2] | activity change, negative = inhibition [3] 5.97% | outcome [4] | outcome [8] | activity change, negative = inhibition ([9]; at 25.7 µM (top of the series)) -6.74% | Potency [10] | Potency [11] | outcome [12] | Potency [13] | activity, negative = inhibition [14, 17] -2.85% | activity, negative = inhibition [14, 18] -0.507% | Potency (C2A) | Potency (CP217) | Potency (CP250) | Potency (FAB9) | Potency (JCK) | Potency (SC27B)
-14.1%: max response [9, 15]
-19.8%: max response [9, 16]

CN1C(=O)C[C@H](c2ccccc2)C1=O
-25.7%: max response [9, 16]
-28%: max response [9, 15]
inactive: outcome [1] | Potency [2] | activity change, negative = inhibition [3] 35.9% | outcome [4] | Potency [5] > 20.6 µM | Potency [6] > 20.6 µM | Potency [7] | outcome [8] | activity change, negative = inhibition ([9]; at 25.7 µM (top of the series)) 0.325% | Potency [10] | Potency [11] | Potency [13] | activity, negative = inhibition ([14]; at 28.7 µM (top of the series), parasite line B) -2.97% | Potency (C2A) | Potency (CP217) | Potency (CP250) | Potency (FAB9) | Potency (JCK) | Potency (SC27B)

CC1(C)O[C@@H]2C[C@H]3[C@H]4C[C@H](F)C5=CC(=O)CC[C@]5(C)[C@@H]4[C@H](O)C[C@]3(C)[C@]2(C(=O)CO)O1
active: Potency [5] 0.00126 µM | Potency [6] 0.0188 µM
-9.46%: max response [9, 15]
inactive: outcome [1] | Potency [2] | activity change, negative = inhibition [3] -4.77% | outcome [4] | Potency [7] | outcome [8] | activity change, negative = inhibition ([9]; at 25.7 µM (top of the series)) -1.62% | Potency [10] | Potency [11] | outcome [12] | Potency [13] | activity, negative = inhibition [14, 17] -10.9% | activity, negative = inhibition [14, 18] -1.91% | Potency (C2A) | Potency (CP217) | Potency (CP250) | Potency (FAB9) | Potency (JCK) | Potency (SC27B)
-9.41%: max response [9, 16]

CC(=O)N[C@H](CS)C(=O)O
inactive: outcome [1] | Potency [2] | activity change, negative = inhibition [3] -2.14% [at 38 µM] | outcome [4] | Potency [5] > 46 µM | Potency [6] > 46 µM | outcome [8] | activity change, negative = inhibition ([9]; at 57.5 µM (top of the series)) 4.08% | Potency [10]
2.82%: max response [9, 15]
18.6%: max response [9, 16]
